Here are results for 66 molecules from ChEMBL document CHEMBL4513216, “Probing the Open Global Health Chemical Diversity Library for Multistage-Active Starting Points for Next-Generation Antimalarials” (ACS Infect Dis, 2020).

SMILES strings stand for the structures. In all, about 68,000 compounds went through this assay and about 2,700 (4%) showed an effect of 50% or more. The sample holds strong results, similar compounds and a random draw of the others, so the mix is not that of the screen.

This experiment concerns Plasmodium berghei. The experiment in a line: Screen against P. berghei liver stage (PbLuc), transformed with Luciferase, at 2uM. Type of experiment: functional, HepG2. The note with it: tested at 2 uM.
Regarding `Cc1noc(C(C)C)c1C(=O)NCc1ccc(N(C)C)c(F)c1`, the INHIBITION is listed as -9.17%.
Then `CNC(=O)C1(CCCc2cccnc2)CCCCN1` (stereo unspecified), with 32.95%; and `COc1ccc(-c2nnc(SCC(=O)NCC(C)C)[nH]2)c(OC)c1`, with -8.24%.
The figure for `Cc1cnn(CC2CN(Cc3cccc(C(=O)N(C)C)c3)CCO2)c1` (stereo unspecified) is 18.46%; for `Cc1nc2cc(C(=O)N3C[C@@H](NS(C)(=O)=O)[C@H](C(C)C)C3)ccc2[nH]1` it is -1.71%; for `CCn1c(C)cc(C(=O)N2CCC(Nc3cccnn3)CC2)c1C` it is 56.58%.
Then `CNC(=O)c1cc2c(nc1NC(C)C)CCN(C(=O)NC(C)C)CC2`, with 54.06%; and `CC(C)N(C)Cc1nnc2n1CCN(Cc1ccncc1)CC2`, with -2.32%.
Consider `CNC(=O)c1cc2c(nc1NCC(C)C)CCN(C)CC2`, for which the INHIBITION was found to be 20.21%.
The figure for `Cc1cc(=O)[nH]c(NCCNC(=O)CN2CCCCCC2)n1` is 56.93%; for `CCc1noc(C(C)N2CCN(C)CC2)n1` (stereo unspecified) it is 9.83%.
With `CC(=O)Nc1cc(C2CC2)nn1-c1nc(C)c(C)c(=O)[nH]1`, the INHIBITION is -8.91%.
The figure for `CN(C)C(=O)C1CCC2(CCN(Cc3cnn(C)c3)CC2)C1` (stereo unspecified) is 9.65%.
The figure for `Cn1nc(C2CCCC2)c(-c2ccc3c(c2)OCO3)c1N` is 53.33%; for `CCn1cnc(NC(=O)NCC2CCS(=O)(=O)CC2)n1` it is 28.85%; for `CC(=O)N1CCN([C@@H]2CCC[C@@H](NC(=O)c3cccnc3)[C@H]2O)CC1` it is 20.44%.
As to `CCN(C)Cc1n[nH]c(=O)n1-c1cc(F)ccc1C`, the INHIBITION came out at 5.78%.
Then `CN(C)S(=O)(=O)N1C[C@H]2CC[C@@H](C1)N(Cc1ccc(F)c(F)c1)C2`, with 53.12%.
Then `COCC1N(C(=O)c2ccco2)C2CCC1(O)CC2` (stereo unspecified), with 3.88%.
Regarding `CN(Cc1nc(CC2CC2)no1)CC1Cc2ccccc2O1` (stereo unspecified), the INHIBITION is listed as 44.37%.
The figure for `CCc1nc(C2CCCN2Cc2nnc(C3CCC3)o2)no1` (stereo unspecified) is 16.26%; for `CC(C)C[C@@H](CO)n1cc(-c2cnc(-c3ccco3)nc2)nn1` it is -39.9%.
Then `Cc1cnn(CC2CCCN2C(=O)c2ccccc2-n2cnnn2)c1` (stereo unspecified), with 21.39%.
On to `CC(=O)NCCCSC1CCN(c2ccccc2F)C1=O` (stereo unspecified), for which the INHIBITION is recorded as 75.22%.
`CCN(CC)c1ncc(Cl)c(C(=O)NC2CC2)n1`: the INHIBITION was 26.8%.
Then `CN(C)c1ncccc1CNC(=O)NCc1ccco1`, with 37.15%; and `CCn1cc(S(=O)(=O)NC(CO)Cc2ccccc2)cn1` (stereo unspecified), with 29.19%.
Then `COc1cccn(CC(=O)N(C)CCCOc2c(C)cccc2C)c1=O`, with -30.49%.
Then `Cc1noc(C(C)C)c1C(=O)NCCN1CCOCC1`, with 32.63%.
With `CS(=O)(=O)N[C@@H]1CCO[C@]2(CCN(C(=O)c3cscn3)C2)C1`, the INHIBITION turned out to be 23.1%.
Then `COc1ccc(C[C@H]2CN(C(=O)c3cc(C)no3)CC[C@H]2OC)cc1`, with 51.26%; and `CCCC1COCCN1Cc1ccc(S(=O)(=O)NC)cc1` (stereo unspecified), with 30.96%.
Then `CCS(=O)(=O)N1CCC2(CCN(Cc3ccc(C)o3)C2)C1` (stereo unspecified), with 9.53%; and `O=C(Cc1ccc(F)cc1)N1CCn2cc(Cn3cncn3)nc2C1`, with 37.2%; and `O=C(NCC1CCOC1)c1cc(-c2ccc(Cl)cc2)n[nH]1` (stereo unspecified), with 61.07%.
The figure for `CCN(CC)S(=O)(=O)N1CCC(c2nccn2Cc2ccccn2)CC1` is -28.42%; for `COCCN1C[C@@H]2CCCO[C@@H]2[C@H](N(C)Cc2ccco2)C1` it is 45.82%; for `O=c1c(Cc2ccc(Cl)cc2Cl)c(O)ccn1CC1CC1` it is 31.56%.
With `CC(C)NC(=O)CCNC(=O)c1cc(F)ccc1NS(C)(=O)=O`, the INHIBITION came to -84.03%.
Then `CN(C)CCN1CCN(Cc2cccs2)Cc2cccnc21`, with 31.96%.
Then `O=C(COc1coc(CN2CCCCC2)cc1=O)Nc1ccccc1Cl`, with -46.67%; and `CCN(C)Cc1cccc(CNC(=O)CSCc2ccccn2)c1`, with 72.94%.
The figure for `COc1cc(N2CC[C@@H](O)[C@@H]2Cc2cccnc2)ncn1` is 32.21%; for `CNC(=O)NC(=O)CN1CCc2c(Br)ccc(F)c2C1` it is -20.8%.
Turning to `CC(C)[C@@H](CO)Nc1cc(-c2cn[nH]c2)ncn1`, the INHIBITION turned out to be 21.81%.
The figure for `CCN1CCNC(=O)C12CCN(C(=O)Cc1ccccn1)CC2` is 31.84%; for `Cc1nn(C)cc1CN1CCC(c2ncc(Cl)cc2S(C)(=O)=O)CC1` it is 20.51%.
Then `Cc1cc(N(C)C)nc(C2(C)CCCN2C(=O)c2cncnc2C)n1` (stereo unspecified), with 14.05%; and `Cc1ccc(CN(C(=O)NCC(c2cccs2)N(C)C)C2CC2)o1` (stereo unspecified), with -38.2%; and `O=C(N1CCCC1)N1C[C@H]2CCC[C@@]2(COCc2ccccn2)C1`, with 5.44%.
The figure for `Cc1oc(C(=O)O)cc1S(=O)(=O)Nc1cc(Cl)ccc1F` is 16.64%; for `Cc1ccc(Cn2nc(C)c3c(C(=O)O)c(Cl)c(C4CC4)nc32)cc1` it is 26.11%.
As for `O=C(CS(=O)(=O)Cc1ccccc1)NCc1ccccc1F`, the INHIBITION worked out at 50.59%.
Then `Cc1nn(C)c(C)c1C(=O)N1CCN(C(=O)CCC2CCCCC2)CC1`, with 21.97%.
The figure for `COc1cc2c(cc1CN1CCn3c(CO)nnc3C1)CCC2` is 16.14%.
As to `O=C(NC1CC1)N1C[C@H]2CN(c3ccccc3)C(=O)[C@H]2C1`, the INHIBITION was determined as -0.9%.
The figure for `CCC(C)c1noc(C2CCN(C(=O)c3cccs3)CC2)n1` (stereo unspecified) is -50.86%.
The figure for `Cn1cc(N2CC3(COCCN(Cc4nccs4)C3)OCC2=O)cn1` (stereo unspecified) is 6.8%; for `CCCNc1ncc(CN2CCN(C)C(=O)C2C)cn1` (stereo unspecified) it is -29.46%.
Then `O=C(CCc1c[nH]cn1)N1CC[C@@H](c2ccc3ccccc3c2)[C@H](O)C1`, with 43.1%.
As for `CN1CCN(CCCNC(=O)CCc2nc3cc(Br)cnc3[nH]2)CC1`, the INHIBITION is 12.87%.
The figure for `Cc1ccc(C(=O)N2CC(C(N)=O)O[C@H](C)C2)c(C)c1` (stereo partly specified) is -3.25%; for `CCC(CC)c1cc(CNC(=O)N2CCC(CO)CC2)on1` it is -11.8%.
Then `COCCN1CCN(c2ccc(CN(C)C)cn2)CC1`, with -0.85%; and `CCCc1cc(CNC2CCN(c3nc(C)cc(C)n3)CC2)on1`, with 58.59%; and `CCCN(CC)C(=O)c1cc(Cn2c(C)nc3ccccc32)[nH]n1`, with 38.75%.
